The panel holds about 79,000 compounds, 15% with a hit somewhere; the sample as a whole holds those more often. A number with no mark means an inactive call. Activity calls are given as the source filed them. No stated cut-off is given here; in the data, active means growth inhibition above about 70%; inactive means the rest.
Experiments:
[1] = NCI Yeast Anticancer Drug Screen. Data for the rad50 strain (AID 155);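 further: 0% = growth of vehicle-only cultures of the same strain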; conditions: S. cerevisiae rad50 strain growth inhibition, hits give high values
Outline: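 Compounds were tested on a yeast strain with an engineered DNA damage repair alteration; the reported value is growth inhibition normalised to vehicle treatment.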

[2] = NCI Yeast Anticancer Drug Screen. Data for the mec2-1 strain (AID 157); conditions: S. cerevisiae mec2-1 strain, hits give high values
Outline: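 Mutant yeast (mec2-1) grown with compound; growth inhibition relative to vehicle control reported.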

[3] = NCI Yeast Anticancer Drug Screen. Data for the sgs1 mgt1 strain (AID 161);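 further: 0% = growth of cultures given vehicle only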; conditions: S. cerevisiae sgs1 mgt1 strain, hits give high values
Outline: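 Growth of a repair-deficient yeast mutant was monitored after compound treatment and expressed as inhibition relative to vehicle-treated cultures.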

[4] = NCI Yeast Anticancer Drug Screen. Data for the cln2 rad14 strain (AID 165);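 further: 0% = growth equal to vehicle treated cultures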; conditions: S. cerevisiae cln2 rad14 strain, hits give high values
Outline: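 Readout is yeast growth inhibition versus vehicle-treated controls, using a strain with cln2 and rad14 alterations exposed to compound.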

[5] = NCI Yeast Anticancer Drug Screen. Data for the bub3 strain (AID 167); conditions: S. cerevisiae bub3 mutant strain, hits give high values
Outline: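 Growth of a checkpoint-deficient yeast mutant is measured after compound exposure. Values represent inhibition relative to vehicle.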

[6] = NCI Yeast Anticancer Drug Screen. Data for the mlh1 rad18 strain (AID 175); conditions: S. cerevisiae mlh1 rad18 strain growth inhibition, hits give high values
Outline: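 Genetically defined yeast (DNA repair-deficient) exposed to compounds; growth inhibition determined relative to vehicle.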

[7] = at 5.0 µM (retest, dose inferred, filed as 0.5)
[8] = at 50.0 µM (retest, dose inferred, filed as 5.0)

| Compound | growth inhibition [1, 7] | growth inhibition [1, 8] | growth inhibition ([1]; at 50.0 µM) | growth inhibition [2, 7] | growth inhibition [2, 8] | growth inhibition ([2]; at 50.0 µM) | growth inhibition [3, 7] | growth inhibition [3, 8] | growth inhibition ([3]; at 50.0 µM) | growth inhibition [4, 7] | growth inhibition [4, 8] | growth inhibition ([4]; at 50.0 µM) | growth inhibition [5, 7] | growth inhibition [5, 8] | growth inhibition ([5]; at 50.0 µM) | growth inhibition [6, 7] | growth inhibition [6, 8] | growth inhibition ([6]; at 50.0 µM) |
| --- | --- | --- | --- | --- | --- | --- | --- | --- | --- | --- | --- | --- | --- | --- | --- | --- | --- | --- |
| CC(CC(C)[C@H]1CCC2[C@H]3C(CC(=O)[C@@]21C)[C@@]1(C)CCC(O)C[C@H]1C[C@@H]3O)C(=O)O (stereo not given in full) | -1% | 99% (active) | 98.3% (active) | 1% | 99% (active) | 98.5% (active) | -1% | 98% (active) | 98.8% (active) | -4% | 99% (active) | 96.8% (active) | -4% | 98% (active) | 99% (active) | 10% | 99% (active) | 98.2% (active) |
| CCC[CH2][Sn]([S][Sn]([CH2]CCC)([c]1ccccc1)[c]1ccccc1)([c]1ccccc1)[c]1ccccc1 | 97% (active) | 94% (active) | 99.3% (active) | 93% (active) | 95% (active) | 99.5% (active) | 99% (active) | 93% (active) | 99.5% (active) | 97% (active) | 83% (active) | 98% (active) | 98% (active) | 87% (active) | 98.8% (active) | 98% (active) | 91% (active) | 99.3% (active) |
| COc1ccc(OC(C)=O)c2c1CCC=CC2=O | 14% | 93% (active) | 41.9% | 24% | 96% (active) | 41.9% | 18% | 93% (active) | 61.3% | 14% | 80% (active) | 57% | 22% | 92% (active) | 65.3% | 14% | 95% (active) | 74% (active) |
| CCCCc1cc2c(cc1O)CCC1C2CC[C@@]2(C)C1CC[C@@H]2O (stereo not given in full) | 5% | 96% (active) | 67.5% | -6% | 95% (active) | 78.5% (active) | -5% | 95% (active) | 80.6% (active) | 2% | 97% (active) | 86.8% (active) | -27% | 96% (active) | 81.7% (active) | -2% | 96% (active) | 84.6% (active) |
| CC(C)N(CCO)CC(O)Cn1cnc2c(N)ncnc21 (stereo not given) (tested in a mixture with another compound) | -17% | 0% | -37.5% | -9% | -8% | 7.75% | -14% | 1% | -15.6% | -18% | -6% | 40.2% | -8% | -6% | -4.65% | -8% | -5% | 43% |
| COc1ccc(CN2CCCN(Cc3ccc(OC)cc3)C2Cc2cc(Cl)ccc2OC)cc1 | -3% | 58% | 82.4% (active) | -3% | 61% | 48.8% | -44% | 63% | 80.7% (active) | -6% | 19% | 33.4% | -5% | 56% | 56.5% | 18% | 85% (active) | 77.8% (active) |
| O=C1/C(=N/N=C(c2ccccc2)c2ccccc2)c2ccccc2-c2ccccc21 | 7% | 65% | 60.9% | 1% | 14% | 0.45% | -1% | 23% | -2.6% | 2% | -5% | 0.15% | 7% | 27% | 8.5% | 7% | 44% | 72.3% (active) |
| CC(=O)c1c(O)c(C)c(O)c2c1OC1=CC(=O)c3c(C)noc3C12C (stereo not given) | -1% | 10% | 24.9% | -3% | 7% | 26.1% | -2% | 10% | -2.55% | 10% | 16% | 25.3% | -9% | 1% | 12.8% | -1% | 10% | 54.1% |
| Cc1nc(Nc2ccc(Cl)cc2)sc1C(=O)NNc1ccc([N+](=O)[O-])cc1[N+](=O)[O-] | 24% | 24% | 88.8% (active) | 9% | 9% | 90.2% (active) | -6% | -6% | 90.5% (active) | 9% | 9% | 89.4% (active) | 10% | 10% | 92.8% (active) | 16% | 16% | 89.8% (active) |
| CC(c1ccc(OCc2ccccc2)cc1)c1cc2c(cc1OCCO)OCO2 (stereo not given) | 3% | 46% | 61.2% | -1% | 41% | 76.2% (active) | 9% | 57% | 31.9% | -1% | 47% | 43.5% | 6% | 58% | 49.7% | 4% | 62% | 43.2% |
